Source: PubChem BioAssay AID1508600 (Functional Genomics Laboratory (NCATS/FGL), 2020)
The campaign covered roughly 53,000 sequences. About 3,700 (7%) were called active.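 Rule for the calls: active = gene knockdowns whose robust z-score for IL-1 alpha signal is at least 2 or at most -2, so actives lie on both sides; inactive = the rest.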 Only a selection was taken, and actives are over-represented in it overall.

Assay: Components of the Cytosolic LPS Sensing Pathway: Gene Identification via Genome-wide siRNA Screen;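 note: robust z of the log signal after scaling to non-targeting control siRNA wells of the plate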
Conditions: RAW264.7 macrophages, IL-1a HTRF, actives lie on both sides, screened at 100 nM (by protocol), cells primed 5 h with Pam3CSK4 first
In short: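 RAW264.7; siRNA 100 nM final, RNAiMAX, 48h 37 degrees C; Pam3CSK4 5 h; LipidA + TransIT-TKO 24 h; IL-1a HTRF; CellTiter-Glo viability; robust z vs negative-control median.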

z-score, active:
GCUGUUAAAACUCUCGUUATT against Pdk3 2.02
GGAGAAUAUUCUCUGUGGATT against Rab11fip5 -2.71
GGAGUAUUACGUCUGAUAUTT against Nrxn1 2.39
GGCUCAGAUACUCUUAUAATT against Aknad1 -3.24
GGUACUUUACACUGAACAATT against Serpinb13 2.91
CGAUUAUGAGCACUAUAUUTT against Ddx20 2.12
GCAAUGGUUUCGGCUACGATT against Hoxb3 2.18
CGUGCCUGCUCAAUUAAUUTT against 1700067P10Rik 2.46
GGCUGUAAAACUCUGGUUUTT against Vmn1r195 2.82
GGAAAUCCUGGGACAGAACTT against Htatip2 -2.42
CCAGUGCAGGACCUCAUUUTT against Sod1 -2.06
GGAAAACAAACCACAGCCATT against Tpbpa -2.66
CCAUAGCAGGGAAGAUUUUTT against Kcnd2 3.78
GCUGAUUUCAUUGCAUCCGTT against Olfr483 2.12
GGAUCUUCCAAGUUGUCUGTT against Srm 2.42
GCACUUGACAAGCAACAGUTT against Jup -2.3
GGAGCAGGACGAGAAUCAATT against Cdkn1c 3.62
GGACCAUGAGGGAAUACAGTT against Bdkrb2 4.91
GGCCAUUCUUUGUCACCCATT against Os9 -2.87
GGAUAUGGGAAUGAAAGCATT against Nyap2 -2.21
GCGGAGAGAUCAAAGCGAUTT against Iltifb -2.05
GUCAGAUCUCAGAAUCAUGTT against Ercc6l2 -2.27
GCUUGGAAGGGACUUCAAUTT against Trp73 2.97
GGAGAAGAAAACAUCAAGUTT against Hrh3 2.52

z-score, inactive:
GGGUGUGGCUGACUUUGAUTT against Otof -0.429
GGCUCUCUGGCUUACUAAGTT against Mrpl37 1.09
GCAGACAGAGUUUUAACGUTT against Fancl -0.381
GGUUCUAAUUAGAGAAACATT against Tcte1 0.461
GGAACACACAGAGGUUUAUTT against Hacd1 1.87
GGUGAUGAAAAAGGACAGCTT against Oit1 0.0982
GGAUUUAGAUCACUUGGAGTT against Tmem68 -0.811
GGGACAAUACAUUGAUAGCTT against Vmn1r206 -0.625
GCUUAUGUUGUUGUGCAUUTT against Zfyve21 0.362
GGACUUCAACAAGACCAUCTT against Proser2 1.55
CCACUUCUCUAAGACAAUCTT against Acox3 -0.107
GGAUCAAUGAUACAACUGATT against Il1r1 -0.976
GGCUGUCAAGAAGCACAUCTT against Inhba 1.08
CGUCAUAAAGAAUAGUUCCTT against Ncoa4 0.965
GGAUAUGUCAGCAUAUGUGTT against Yeats4 -0.583
GGGAGUAGAGAUCAAAGGCTT against Cfb -0.0723
GGAGCUCUUUGACUUCUUGTT against Uqcrh 0.359
GGUUCAGAUCCCUAAAAUATT against Ago4 -0.557
GGAGAGCUUGUUCAAGUGCTT against Zxdc -0.86
GGUGUAUUGAGCUAAACAUTT against Rnft2 -0.344
GGAGAAAAACAUCAUUGAATT against Reck -0.102
GGACUCCAAGAUCAUGGUCTT against Pnck 1.07
GGUGGUUCUGGUGUACAGUTT against Nxf1 -1.98
CGAUUCUUUAGGAACUUUGTT against Pak7 -0.0771
CCGAACCUUCAGCUACACATT against Keap1 0.0133
GGACCUCACAAGUGUUUAUTT against Pola1 -0.837
GGGCCAUUUUAGGUCCUUUTT against Rbm7 0.112
GCUCAUUCGUCCUCACAGUTT against Olfr312 -1.11
GGAAAAUGUAAACAAGUACTT against Xpo5 -0.595
GGCCAAAUGACUGAGAUUGTT against Rcan3 1.35
GGUGGAGACAGAAAUCCAATT against Amot 0.23
GGCGUAGGGCCAUAUCAUUTT against Olfr109 -0.117
GGAAAACUACUGGAACUGGTT against Irgm1 0.415
GCUCCGUAAGAAGUCUCGUTT against Dhx16 -0.676
CCUAGCAUGUUUCUUGCUATT against Rnft2 0.46
GCUUGAAUAUGAGAACGAATT against Deup1 -0.451
GGCAGAAAGAAAUUGAGAATT against Trim42 -0.655
GCCGGAGUGCACAAUCAAATT against Rarres2 0.908
GGACCAGAAAUACAUUUUCTT against Arhgef2 -0.288
GGCAUGAAUGAGUUUAUCATT against Vps8 -1.12
GGCAGAACUCAAAUUCUUGTT against AW209491 -0.35
GGCAUUCAGAAAUCCAGUATT against Zdhhc2 -0.942
GAAGAAGGAAAAAAACCCATT against Sec61b -1.19
CCAGAUAAUAAUUUGGAUGTT against Dhx9 0.0852
GGUGGAUUCUAUUAAAUGCTT against Gm14461 0.462
GCCCAAGACGAAAAGAUACTT against Mrpl9 0.662
GGUUUUAUGAGAAAGCAGATT against Ogfod1 0.0298
CGCACAUGAAGCCACAUAUTT against Plekhb1 -0.176
GGACUUCAUCAACAACAUCTT against Nsmce1 0.459
CCUAAACCCAUUCCAGUCUTT against Dpm3 0.104
GGAACUGAAUGCGGAAUUCTT against Chil1 0.261
GCCCUGAUGCAAGCUUGUGTT against Gprin3 0.193
GCGGCCUUCGAAGAUAUUCTT against Pnliprp2 -0.144
GGUAAAUUACUCUGAUCAATT against Gpr61 -0.593
GGAUUUGAGGUUUUAGGAATT against Qtrt2 -0.0174
CGUGGAGUAAGGAGAAUAUTT against Ints7 0.364
CCUUCAUUCUCAUGUGACCTT against Psat1 -1.2
CCAAAUGACAGCUAUGGCCTT against Gtf2ird2 -0.312
GGAACAGGAAUAUGAAAGATT against Olfr836 -0.903
CCUGAAUUAUGUGUAACUUTT against Ywhab -0.819
UGGCAAGAUUGAAACCAUATT against Hnrnpa3 -1.61
GGUUCCUCUUGUGAGUGCCTT against Gpr137b -0.974
GCCACGCAAUAAAGCAUCUTT against Sars -0.284
GGUGAUCCAAGACUUCCAGTT against Actl6b 1.16
GCCUAUCUGUGACUGACCUTT against LOC433501 -0.171
GGAACGAAUGAAAAGACUUTT against Tpp2 0.35
GCUCAGCUAGCAGAAAUUCTT against Nlrp2 -1.76
GGAUGCAGAAGCAACUUAATT against AA986860 1.91
GCAGUGCGAUUGCUUACAGTT against Tube1 1.07
GCAAGACUGAAAAUCCUGATT against Timm8a2 -1.2
CCAGAAUGUAAACUUGGUCTT against Trpv6 0.0508
GGUGUCACGACAAACAUUCTT against Fam83h -1.6
GUUACACAGGAGUGUGUAATT against Rnase2a 0.573
GCAUCACGGAUUCGAAUUGTT against Dgkz -1.25
GCUACUCAGUCAUUGAGCCTT against Tatdn2 -1.85
GGCAGGUGUUAAGGCUUCATT against Tas2r117 0.873
CGAUGUGACUAUUUGUUGATT against Snx11 0.425
GCAGACUCAUGCACUUGAATT against Olfr1165-ps -0.321
GGGUUAGGUUGGGAUGGAUTT against Ccnd3 -0.466
GCCGUGUUCAUGAAUAAACTT against Glce -0.392
GGACAGACCACACUUCAUGTT against Foxp3 -0.494
GCUGAAAACACACCUAGCATT against Gin1 1.19
CGGUUUACAUUCCUGACUUTT against Plekho2 1.42
GGAAGCAAUGAUCAAUUAUTT against Ppp2r3c 0.752
